Assay results: PubChem BioAssay (NCATS)
Records with an inconclusive call do not appear. A call without a number means that no potency is given here. Active and inactive are the calls of the source. Calls follow the shape of the dose curve; as a rule, active = well fitted activation curve with a large enough effect; inconclusive = small, poorly fitted or top-dose-only effect; inactive = flat fitted curve, though single readings scatter.

Assay: Primary redox qHTS assay for identification of artifact compounds. (AID 1845223)
Settings: Amplex Red/HRP redox cycling with DTT, fluorescence; series mostly up to 53.8 µM
How it was run: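 Amplex Red (25 uM) and HRP (250 mU/mL) in HBSS, with compounds for 15 min, then 250 uM DTT for 30 min, room temperature, dark. Fluorescence 525/598 nm read; normalized to DMSO and 10 uM DA3003; Hill fit.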

| Compound | Potency | redox activity (% of DA3003) |
| --- | --- | --- |
| CC(CCc1ccc(O)cc1)O[C@@H]1O[C@H](CO[C@@H]2OC(CO)[C@H](O)[C@H]2O)[C@@H](O)[C@H](O)[C@H]1O (stereo partly drawn) | inactive |  |
| CCOC(=O)C1=C(N)Oc2ccc(Cl)cc2C1C(C#N)C(=O)OCC (stereo not drawn) | inactive |  |
| C[C@H]1CC[C@@]2(OC1)O[C@H]1CC3C4CC[C@H]5C[C@@H](O[C@@H]6O[C@H](CO)[C@H](O[C@@H]7O[C@H](CO)[C@@H](O)[C@H](O[C@@H]8OC[C@@H](O)[C@H](O)[C@H]8O)[C@H]7O[C@@H]7O[C@H](CO)[C@@H](O)[C@H](O)[C@H]7O)[C@H](O)[C@H]6O)[C@H](O)C[C@]5(C)C4=CC(=O)[C@]3(C)[C@H]1[C@@H]2C (stereo partly drawn) |  | 3.4% [at 11.5 µM] (inactive) |
| C[C@]1(OC(=O)/C=C/c2ccccc2)C[C@@H](O)[C@]2(O)C=CO[C@@H](O[C@@H]3O[C@H](CO)[C@@H](O)[C@H](O)[C@H]3O)[C@@H]21 | inactive |  |
| COc1c2cc(c(O)c1OC)CCCCC(O)CCc1ccc(O)c-2c1 (stereo not drawn) | inactive |  |
| CC1(C(=O)O)CCCC2(C)C3CCC4CC3(CCC12)CC4(O)CO (stereo not drawn) | inactive |  |
| CC(=O)/C=C/C1(O)C(C)=CC(=O)CC1(C)C (stereo not drawn) | inactive |  |
| CC(=O)/C=C/C1(O)C(C)(C)CC(O)CC1(C)O (stereo not drawn) | inactive |  |
| CC[C@@H](Nc1c(Nc2cccc(C(=O)N(C)C)c2O)c(=O)c1=O)c1ccc(C)o1 | inactive |  |
| C/C=C(\C)C(=O)OC1C(C)C2(O)C3C=C(C)C(=O)C3CC(CO)=CC2C2C(C)(C)C12OC(C)=O (stereo not drawn) | inactive |  |
| CC1(C(=O)O)CCCC2(C)C3CCC4CC3(CCC12)CC4C(=O)O (stereo not drawn) | inactive |  |
| Cc1ccc([C@@H]2CC=C(C(=O)O)[C@H](c3ccc(C(C)(C)C)cc3)N2S(=O)(=O)c2ccc(C)cc2)cc1 | inactive |  |
| Cc1cn(C[C@H](N)C(=O)O)c(=O)n(Cc2ccsc2C(=O)O)c1=O | inactive |  |
